# From PubChem BioAssay
# CYP2C19 act: cytochrome P450 2C19 (human) activation; P33261; recombinant CYP2C19, luciferin-H EGE luminescence; hits give high values; 0 = fully inhibited enzyme, 1 = untreated enzyme; activation factor at 5 µM; 96,000 tested, under 10 active; AID 1025;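 active means activation factor of at least 2 at 5 µM in the primary screen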
# CYP2C9 act: CYP2C9 (human) activation. activation factor at 5 µM. 96,000 tested, 1.4% active. P11712. recombinant CYP2C9, luciferin-H conversion, luminescence; hits give high values; factor 1 = untreated enzyme, 0 = blocked. AID 1024;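 active means activation factor of 2 or more for CYP2C9 at a 5 µM dose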
# Target sequence (P11712 whole entry, looked up): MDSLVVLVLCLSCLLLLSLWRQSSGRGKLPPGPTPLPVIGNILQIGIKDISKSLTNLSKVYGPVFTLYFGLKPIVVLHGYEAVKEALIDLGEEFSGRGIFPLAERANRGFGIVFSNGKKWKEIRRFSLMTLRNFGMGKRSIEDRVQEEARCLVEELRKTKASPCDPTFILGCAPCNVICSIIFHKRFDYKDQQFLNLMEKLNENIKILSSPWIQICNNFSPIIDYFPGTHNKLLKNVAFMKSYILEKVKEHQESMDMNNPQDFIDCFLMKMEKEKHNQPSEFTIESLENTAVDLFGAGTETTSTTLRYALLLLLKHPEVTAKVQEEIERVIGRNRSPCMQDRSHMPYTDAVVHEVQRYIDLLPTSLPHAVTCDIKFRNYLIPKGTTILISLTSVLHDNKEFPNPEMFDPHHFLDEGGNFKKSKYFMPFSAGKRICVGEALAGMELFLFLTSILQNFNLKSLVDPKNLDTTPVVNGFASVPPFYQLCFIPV
# PLAP act: activators of human placental alkaline phosphatase. P05187. purified PLAP enzyme, luminescent substrate read-out; hits give high values. activation fold at 20 µM. 96,000 tested, 1.2% active; in the data active means activation fold above about 2
# CYP2C9 inh: inhibitors of human CYP2C9. inhibition, % at 5 µM. CYP2C9 Supersomes, luciferin-H conversion, luminescence. 96,000 tested, 20% active. AID 777. P11712;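 active means blocking of liver enzyme CYP2C9 beyond about 50% at 5 µM, limit read from the data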
# CYP2C19 inh: inhibitors of human CYP2C19; CYP2C19 Supersomes, luciferin-H EGE luminescence, 30 min; inhibition, % at 5 µM; 96,000 tested, 21% active; AID 778;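 active means CYP2C19 inhibition above a set limit at 5 µM in the primary screen, cut at about 50% in these data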
# A number is an active result; . = inactive. The list is not random: actives were taken first. Their share in the collection is about 31%.
SMILES,CYP2C19 act,CYP2C9 act,PLAP act,CYP2C9 inh,CYP2C19 inh
Cc1[nH]nc(-c2ccc(O)c(C)c2O)c1Oc1ccccc1,.,.,.,100,100
Cc1nnc2sc(-c3ccc(-c4ccc(Cl)c(C(F)(F)F)c4)o3)nn12,.,.,.,.,.
CC(C)NC(=O)COc1ccc(/C=N/NS(=O)(=O)c2ccccc2)cc1,.,.,.,.,.
CCOc1ccc2[nH]c(S(=O)(=O)CC)nc2c1Cl,.,.,.,.,.
O=C(CC(=O)c1ccccc1O)c1ccc(F)cc1,.,.,.,.,.
N#C/C(=C(/O)C(Cl)c1ccccc1)c1nc2ccccc2s1 (stereo unspecified),.,.,.,77.2,57.9
O=C1CCCN1CCCNc1ccc(S(=O)(=O)N2CCCCC2)cn1,.,.,.,.,.
Cc1ccc(S(=O)(=O)N(C)c2ccc(C(=O)N3CCCCC3)cc2)cc1,.,.,2.1,74.5,55.2
Fc1ccccc1/C=C1\CCCC2=C1Nc1nnnn1C2c1ccccc1F (stereo unspecified),.,.,.,.,.
c1ccc(-c2oc3ncnc(NCCCn4ccnc4)c3c2-c2ccccc2)cc1,.,.,.,99,98
CCN1C(=C2C(=O)c3ccccc3C2=O)C=Cc2ccccc21,.,.,.,.,.
O=C(C1CC2CCC1C2)N1CCN(Cc2ccc3c(c2)OCO3)CC1 (stereo unspecified),.,.,.,.,58.3
CCOCCCNC(=O)c1ccccc1SC,.,.,.,.,.
CCOC(=O)c1oc2ccc(S(=O)(=O)n3nc(-c4ccccc4)cc3N)cc2c1C,.,.,.,98,.
CCOC(=O)c1ccc(NC(=O)NS(=O)(=O)c2ccc(C)cc2)cc1,.,.,.,.,.
COc1cccc(-c2nc(-c3ccccc3)no2)c1,.,.,.,.,.
Cc1cccc(C2(c3cccc(C)c3)OC(=O)c3ccccc32)c1,.,.,.,62,.
CCOC(=O)N1CCC(NC(=O)CS(=O)Cc2nc(-c3ccc(OC)c(OC)c3)oc2C)CC1 (stereo unspecified),.,.,.,.,.
COc1ccc(C)cc1NC(=O)CN(C)S(=O)(=O)c1cccs1,.,2.3,.,.,89
CCOc1cc(-c2nc(-c3ccncc3)no2)cc(OCC)c1OCC,.,.,.,76.7,61.2
Cc1c(/C=C(\C#N)c2nn(-c3ccccc3)c(N)c2C#N)c2ccccc2n1Cc1ccc(F)cc1,.,.,.,.,.
CC1(C)C(c2ccccc2)=NC(c2ccccc2)N1O (stereo unspecified),.,.,.,.,.
CCCc1nnc(NC(=O)CC(=O)Nc2ccccc2C(=O)O)s1,.,.,.,.,.
Cc1noc(C)c1C(=O)N1CCN(Cc2ccc3c(c2)OCO3)CC1,.,.,.,.,.
COc1ccc(-c2nnc3sc(-c4ccccc4OC)nn23)cc1,.,.,.,.,.
SMILES,CYP2C19 act,CYP2C9 act,PLAP act,CYP2C9 inh,CYP2C19 inh
COc1ccc(-c2cc3ccc(OCc4nn[nH]n4)cc3oc2=O)cc1OC,.,.,.,59,.
CCOC(=O)C(C)Sc1ccc2nnc(-c3ccc(F)cc3)n2n1 (stereo unspecified),.,.,.,.,.
CCOCCCNC(=O)C(NC(=O)c1cnccn1)c1ccc(C)cc1 (stereo unspecified),.,.,.,.,59
Cc1ccc2c(c1)-c1cc(C)nn1C(c1ccc3c(c1)OCO3)N2 (stereo unspecified),.,.,.,89,96
O=C(OCCN1C(=O)c2ccccc2C1=O)c1cccc(OC(F)F)c1,.,.,.,.,90
CC1CCCC(C)N1C(=O)CSc1nnc(CSc2ncccn2)n1C (stereo unspecified),.,.,.,.,.
O=C(CN1C(=O)COc2ccccc21)N1CCN(c2ccccc2F)CC1,.,.,.,.,.
Cc1nc(NC(=O)CSc2nc3cccnc3n2Cc2ccccc2)sc1C,.,.,.,59,63
COC(=O)c1ccc(NC(=S)Nc2ccccc2)cc1,.,.,.,.,52
CCCCOC(=O)Nc1cc(C(=O)OC)ccc1C(=O)OC,.,.,.,.,.
CC(CCc1ccccc1)NC(=O)CN1CCN(Cc2ccccc2)C1=O (stereo unspecified),.,.,.,.,.
Cc1c(C(=O)OCC(=O)N2CC(C)OC(C)C2)oc2ccc(Br)cc12 (stereo unspecified),.,.,.,.,.
O=C(NCc1ccco1)C1(S(=O)(=O)c2ccc(Cl)cc2)CC1,.,.,.,.,73
CCOC(=O)Cc1csc(NC(=O)c2c(-c3ccccc3)noc2C)n1,.,.,.,83,82
Fc1ccc(Cn2c(SCc3ccc(F)c(F)c3)nnc2C(F)(F)F)cc1,.,.,.,57,67
COc1cc(NC(=O)Cn2nc(C(F)(F)F)c3c2CCCC3)cc(OC)c1OC,.,.,.,.,.
O=C(NCc1ccc(C(F)(F)F)cc1)C1CC(c2ccccc2[N+](=O)[O-])=NO1 (stereo unspecified),.,.,.,.,.
C=CCc1cc(C)ccc1OCCn1ccnc1,.,.,.,95,96
c1ccc2sc(-c3ccc4c(c3)OCO4)nc2c1,.,.,.,.,.
Nc1ccc(C23CC4CC(CC(O)(C4)C2)C3)cc1,.,.,.,.,91
CCOC(=O)c1ccc(CNC(=O)Cn2nnc(-c3ccc(C)cc3)n2)o1,.,.,.,60,.
CSc1ccc(-c2nnn(Cc3ccc(C)cc3)n2)cc1,.,.,.,.,61.5
CCNC(=O)CN(c1ccc(C)cc1)S(=O)(=O)c1ccccc1,.,.,.,.,.
COc1ccc(CNC(=O)/C=C/c2cc([N+](=O)[O-])ccc2OC(F)F)cc1,.,.,.,.,.
Cc1ccc(NCCC(=O)c2cccc([N+](=O)[O-])c2)c(C)c1,.,.,.,.,75
SMILES,CYP2C19 act,CYP2C9 act,PLAP act,CYP2C9 inh,CYP2C19 inh
CC1=C(C#N)C(NC(=O)c2ccc(C)cc2)(C(F)(F)F)C(=O)N1 (stereo unspecified),.,.,.,.,92
CCOc1ncccc1C(=O)OCC(=O)Nc1cc(C(=O)OC)ccc1C(=O)OC,.,.,.,.,.
COc1ccc(NC(=O)CN2CCN(CC(=O)Nc3ccccc3F)CC2)cc1OC,.,.,.,.,.
Cc1cc(Nc2ccccc2)n(-c2cccc(Cl)c2)n1,.,.,.,78,80
COc1cc(C(=O)O/N=C(\N)c2ccncc2)cc(OC)c1OC,.,.,.,89,72
O=C(CCn1c(=O)[nH]c2ccccc2c1=O)N1CCN(c2cccc(C(F)(F)F)c2)CC1,.,.,.,.,67
N#Cc1ccc(CSc2nnc(Nc3ccccc3)s2)cc1,.,.,.,.,.
O=S(=O)(Nc1ccc(S(=O)(=O)Nc2ccccc2)cc1)c1ccccc1,.,.,.,89,.
COc1cccc(-c2nnc3sc(-c4ccc(C)cc4)nn23)c1,.,.,.,.,.
c1ccc(-c2nn3c(Cn4cnc5ccccc54)nnc3s2)cc1,.,.,.,.,78.8
O=C(COc1ccccc1Cl)OCC(=O)N1CCN(S(=O)(=O)c2ccccc2)CC1,.,.,.,.,.
O=C(NC1CCCC1)C1CCC(=O)N1CCc1ccccc1 (stereo unspecified),.,.,.,53.9,.
CCN(CCCNc1ncnc2nc[nH]c12)c1cccc(C)c1,.,.,2.1,78,83
O=C(CN1C(=O)c2ccccc2C1=O)c1ccccc1,.,.,.,51,.
Cc1ccc(NC(=O)C2C(c3ccccc3)C2(Cl)Cl)c(C)c1 (stereo unspecified),.,.,.,52,97
CC1CC(C)CN(CCCNC(=O)c2csc3c2CCCC3)C1 (stereo unspecified),.,.,.,.,.
